Hit rate of the full screen: of about 310,000 compounds, about 2,200 (0.71%) showed an effect of 50% or more. The effect is printed as a negative number. The entries come from a sample that favours strong results as a whole.
The compounds below were run against human ether-à-go-go-related gene (hERG) potassium channel (human, UniProt Q12809) (assay: primary screen, population patch clamp on CHO cells stably expressing hERG; higher = less effect of the substance).
human ether-à-go-go-related gene (hERG) potassium channel, sequence (Q12809 whole entry, looked up): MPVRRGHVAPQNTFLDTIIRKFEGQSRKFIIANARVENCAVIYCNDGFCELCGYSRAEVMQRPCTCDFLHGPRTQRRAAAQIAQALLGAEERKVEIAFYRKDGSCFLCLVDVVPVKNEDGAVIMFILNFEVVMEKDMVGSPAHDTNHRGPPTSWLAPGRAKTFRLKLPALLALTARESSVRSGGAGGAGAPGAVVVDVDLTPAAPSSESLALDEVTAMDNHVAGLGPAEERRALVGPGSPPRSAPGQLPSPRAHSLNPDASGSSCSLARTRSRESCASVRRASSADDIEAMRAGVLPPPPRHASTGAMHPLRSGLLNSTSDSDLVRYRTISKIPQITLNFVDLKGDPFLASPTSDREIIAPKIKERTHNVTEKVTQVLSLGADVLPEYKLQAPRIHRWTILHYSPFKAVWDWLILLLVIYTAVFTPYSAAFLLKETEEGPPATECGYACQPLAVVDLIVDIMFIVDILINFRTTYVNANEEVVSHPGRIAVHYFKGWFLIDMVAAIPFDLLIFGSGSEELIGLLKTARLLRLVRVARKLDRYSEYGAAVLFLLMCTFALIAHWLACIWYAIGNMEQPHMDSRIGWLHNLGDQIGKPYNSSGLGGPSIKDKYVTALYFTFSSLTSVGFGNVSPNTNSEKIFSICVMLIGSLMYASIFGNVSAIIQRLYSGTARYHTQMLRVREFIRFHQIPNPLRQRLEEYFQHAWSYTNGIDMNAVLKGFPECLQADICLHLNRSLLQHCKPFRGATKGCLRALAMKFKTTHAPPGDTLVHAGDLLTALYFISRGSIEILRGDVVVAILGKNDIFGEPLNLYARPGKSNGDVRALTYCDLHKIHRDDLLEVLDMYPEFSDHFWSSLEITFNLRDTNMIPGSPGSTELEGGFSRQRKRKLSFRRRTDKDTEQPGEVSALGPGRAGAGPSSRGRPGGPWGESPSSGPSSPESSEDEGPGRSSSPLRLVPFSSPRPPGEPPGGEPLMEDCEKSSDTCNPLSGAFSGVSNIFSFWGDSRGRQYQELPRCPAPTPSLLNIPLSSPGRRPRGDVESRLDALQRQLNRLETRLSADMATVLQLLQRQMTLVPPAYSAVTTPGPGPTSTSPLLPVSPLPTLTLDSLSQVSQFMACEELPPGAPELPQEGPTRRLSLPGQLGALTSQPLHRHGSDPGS
`CCOC(=O)N1CCN(CC(=O)Nc2ccc(F)cc2)CC1` was tested, and the “hERG current change (%, negative = inhibition) at 1uM” value was -73%.
In the case of `Cc1cc(C)cc(NC(=O)CSc2nnc(CNC(=O)c3ccco3)n2C)c1`, the “hERG current change (%, negative = inhibition) at 1uM” value is reported as 14.2%.
For `O=C(Nc1ccnn1C1CCN(CC(O)CO)CC1)C1CCCC1` (stereo not drawn), the “hERG current change (%, negative = inhibition) at 1uM” value was 12.5%.
With `COc1ccccc1/C=C/C(=O)NCC(=O)N/N=C(\CCC(=O)O)c1ccccc1` the “hERG current change (%, negative = inhibition) at 1uM” value was -2.9%.
In the case of `Cc1cc2c(cc1C)C(c1ccsc1)CC(=O)N2` (stereo not drawn), the “hERG current change (%, negative = inhibition) at 1uM” value is reported as 9.06%.
With `CCCc1ncc(CN2CCCCC2C(=O)Nc2ccc(Oc3ccccc3)nc2)cn1` (stereo not drawn) the “hERG current change (%, negative = inhibition) at 1uM” value was 12.1%.
In the case of `COc1cc(NC(=O)[C@H]2CSCN2C(=O)[C@@H]2CCC(=O)N2)cc(OC)c1OC`, the “hERG current change (%, negative = inhibition) at 1uM” value is reported as 10.8%.
`O=C(Nc1cc(Cl)cc(Cl)c1)c1cnn2cccnc12` was tested, and the “hERG current change (%, negative = inhibition) at 1uM” value was 16.2%.
With `O=C(Nc1ccccc1)c1ccc[n+](Cc2ccc([N+](=O)[O-])cc2)c1.[Br-]` the “hERG current change (%, negative = inhibition) at 1uM” value was 5.28%.
`Cc1ccc(C(=O)N/C(=C/c2ccco2)C(=O)NCCCn2ccnc2)cc1` was tested, and the “hERG current change (%, negative = inhibition) at 1uM” value was -62.5%.
For `Cc1noc(C)c1CSCC(=O)N1CCN(c2ccc([N+](=O)[O-])cc2)CC1`, the “hERG current change (%, negative = inhibition) at 1uM” value was -83.4%.
In the case of `O=C1CCN(Cc2ccccc2)CCN1[C@H](COc1ccccc1)Cc1ccccc1`, the “hERG current change (%, negative = inhibition) at 1uM” value is reported as -7.61%.
For `CC(C)(C)c1ccc(C(=O)O/N=C(\N)c2ccccn2)cc1`, the “hERG current change (%, negative = inhibition) at 1uM” value was 13.9%.
`O=C(c1cccn2c(=O)c3cc(Cl)ccc3nc12)N1CCN(Cc2ccc3c(c2)OCO3)CC1` was tested, and the “hERG current change (%, negative = inhibition) at 1uM” value was -33.5%.
For `CCn1cc(C(=O)NCC2CCCO2)c2cc(OC)c(OC)cc2c1=O` (stereo not drawn), the “hERG current change (%, negative = inhibition) at 1uM” value was 14.8%.
With `CCC(C)(C)c1ccc(OCCCC[n+]2ccccc2)c(C(C)(C)CC)c1.[Br-]` the “hERG current change (%, negative = inhibition) at 1uM” value was -28.5%.
In the case of `OC(CNCCc1ccc(Cl)cc1)COc1cc(Cl)ccc1Cl` (stereo not drawn), the “hERG current change (%, negative = inhibition) at 1uM” value is reported as 2.52%.
In the case of `COc1cccc(C(=O)N(C)CC2CCN(CCc3cccc(C(F)(F)F)c3)CC2)c1`, the “hERG current change (%, negative = inhibition) at 1uM” value is reported as -70.3%.
With `Cc1ccc(OCC(=O)NC2CCS(=O)(=O)C2)cc1` (stereo not drawn) the “hERG current change (%, negative = inhibition) at 1uM” value was 4.41%.
`CCN(CC)CCNC(=O)c1sc2nc(-c3ccccc3)cn2c1C` was tested, and the “hERG current change (%, negative = inhibition) at 1uM” value was -31.8%.
In the case of `CCN1CCN(CCCNC(=O)CCc2nc(-c3ccc(OC)cc3)no2)CC1`, the “hERG current change (%, negative = inhibition) at 1uM” value is reported as 6.54%.
`O=C(COC(=O)C12CC3CC(CC(O)(C3)C1)C2)Nc1ccc(Cl)cc1F` was tested, and the “hERG current change (%, negative = inhibition) at 1uM” value was -1.56%.
With `O=C(CN1CCN(Cc2ccc3c(c2)OCO3)CC1)Nc1ccc(F)cc1` the “hERG current change (%, negative = inhibition) at 1uM” value was -82.6%.
In the case of `Cc1nc(NCCN2CCOCC2)c2oc3ccccc3c2n1.Cl`, the “hERG current change (%, negative = inhibition) at 1uM” value is reported as -8.71%.

From article PMC4336329 (PLoS ONE, 2015)
